Measured values reported in the supplement of paper PMC10646978.
± gives the standard deviation.

Key:
Conditions in all cases: modulator concentration 10 µM
[1] = tested on: RAW-Dual (murine macrophage reporter line); assay: NF-kB reporter (SEAP) activity fold change vs agonist alone; higher = enhanced NF-kB activity
How it was run: (§1)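 Compound reached 10 μM final in each well by pin transfer, onto RAW-Dual murine macrophage reporter cells seeded at 50 000 per well in 384-well plates. After 1 hour at 37 °C, the cells were stimulated overnight with a PRR agonist. SEAP in the supernatant was read with QUANTI-Blue at 620 nm absorbance for NF-κB, and Lucia luciferase was read with QUANTI-Luc luminescence for IRF. Each signal was turned into fold change against the mean agonist-only control on the same plate, and two replicate plates were averaged with propagated errors.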

[2] = tested on: RAW-Dual (murine macrophage reporter line); assay: IRF reporter (Lucia luciferase) activity fold change vs agonist alone; higher = enhanced IRF activity
How it was run: as §1

[3] = tested on: RAW-Dual (murine macrophage reporter line); assay: viability score (confluency relative to resting cells, overnight) (fraction); higher = more viable, active = viable (0.7 or more)
How it was run: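 RAW-Dual macrophages in 384-well plates were exposed overnight to compound at 10 μM final. Confluency was imaged with IncuCyte, and two confluency masks were generated with IncuCyte software over all imaged wells. The viability score is confluency expressed relative to resting cells. Compounds were called viable if both masks exceeded 70% of resting cells.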

[4] = agonist: CpG ODN 1826 0.5 ug/mL

Compound	NF-kB reporter [1, 4]	NF-kB reporter ([1]; agonist: LPS 0.1 ug/mL)	NF-kB reporter ([1]; agonist: MPLA […])	IRF reporter ([2]; agonist: 3'3'-cGAMP 10 ug/mL)	IRF reporter ([2]; agonist: LPS 0.1 ug/mL)	IRF reporter ([2]; agonist: MPLA […])	viability score [3]
NNC(=O)c1ccccc1	1.06 ± 0.088	1.05 ± 0.082	1.02 ± 0.022	0.929 ± 0.086	0.914 ± 0.15	0.931 ± 0.12	1 (active)
CC[C@@H](C(N)=O)N1CCCC1=O	1.04 ± 0.1	1.05 ± 0.059	0.993 ± 0.056	1.06 ± 0.17	0.88 ± 0.075	0.863 ± 0.15	1 (active)
Cc1c(NN=C2C(=O)NC(=O)NC2=O)c(=O)n(-c2ccccc2)n1C	1.02 ± 0.1	1.03 ± 0.086	0.958 ± 0.042	0.951 ± 0.13	1.08 ± 0.096	0.932 ± 0.14	0.999 (active)
Cc1cc(N2CCNCC2)c2ccccc2n1	0.0643 ± 0.01	0.789 ± 0.062	0.899 ± 0.092	0.561 ± 0.045	1.15 ± 0.31	1.15 ± 0.16	0.994 (active)
COc1ccc(CCNCc2ccc3ccccc3c2)cc1	0.853 ± 0.068	0.755 ± 0.051	1.65 ± 0.11	0.88 ± 0.06	0.98 ± 0.13	2.58 ± 0.29	0.123 (inactive)
Cc1c(NC=C2C(=O)NC(=O)NC2=O)c(=O)n(-c2ccccc2)n1C	0.967 ± 0.077	1.08 ± 0.074	0.957 ± 0.06	1.01 ± 0.029	1.45 ± 0.2	1.08 ± 0.069	1.02 (active)
CCOC(=O)c1ccccc1-c1ccc(C=C2C(=O)NC(=O)N(c3ccccc3C)C2=O)o1	0.727 ± 0.082	0.444 ± 0.025	0.358 ± 0.051	0.655 ± 0.023	0.631 ± 0.096	0.321 ± 0.088	0.0805 (inactive)
CC12CC1(C)C(=O)N(c1cc(Cl)cc(Cl)c1)C2=O (centres undefined)	1.06 ± 0.092	1.1 ± 0.097	0.96 ± 0.045	0.942 ± 0.085	1.11 ± 0.081	1.18 ± 0.17	1 (active)
CCC1(C)CC(CCNCc2ccccc2)(c2ccc(C)cc2)CCO1 (centres undefined)	0.701 ± 0.29	1.15 ± 0.099	1.19 ± 0.18	0.57 ± 0.018	1.38 ± 0.14	1.76 ± 0.31	0.547 (inactive)
CC(C)(C)NCC(O)c1cc(Cl)c(N)c(Cl)c1 (centres undefined) [Prestw-345]	1.89 ± 0.13	0.945 ± 0.072	1.29 ± 0.044	1.03 ± 0.04	0.886 ± 0.06	0.933 ± 0.09	0.988 (active)
CC12CCC3C(CCC4CC(Cl)CCC43C)C1CCC2=O (centres undefined)	0.925 ± 0.074	0.921 ± 0.077	0.906 ± 0.094	0.961 ± 0.11	0.953 ± 0.11	0.955 ± 0.16	1.05 (active)
Cc1ccccc1N1C(=O)C(=Cc2ccc(-c3ccc(C(=O)O)c(Cl)c3)o2)C(=O)NC1=S	0.617 ± 0.049	1.05 ± 0.067	0.9 ± 0.066	0.692 ± 0.017	1.24 ± 0.24	0.964 ± 0.2	1.01 (active)
COc1ccc(-n2c(C)nc3ccc(NC(=O)CC4CCCC4)cc3c2=O)cc1	1.14 ± 0.14	1.06 ± 0.13	0.932 ± 0.075	0.946 ± 0.048	0.925 ± 0.073	0.875 ± 0.15	1.01 (active)
CCN(CC)CCOC(=O)C(O)(c1ccccc1)c1ccccc1.Cl	1.16 ± 0.16	1.04 ± 0.41	0.923 ± 0.066	1.38 ± 0.043	1.03 ± 0.3	1.44 ± 0.11	0.98 (active)
CC[N+]1(C)CCCC(OC(=O)C(O)(c2ccccc2)c2ccccc2)C1 (centres undefined) [Prestw-760]	0.921 ± 0.061	0.955 ± 0.092	0.966 ± 0.073	0.952 ± 0.038	1.13 ± 0.09	0.973 ± 0.18	0.994 (active)
COC12CC(COC(=O)c3cncc(Br)c3)CN(C)C1Cc1cn(C)c3cccc2c13 (centres undefined)	1.02 ± 0.11	1.01 ± 0.078	1.03 ± 0.13	0.905 ± 0.065	1.16 ± 0.11	1.19 ± 0.16	1.04 (active)
C1=C(c2c[nH]c3ccccc23)CCNC1	0.448 ± 0.025	1.03 ± 0.069	0.915 ± 0.079	0.496 ± 0.016	1.15 ± 0.077	0.898 ± 0.087	0.989 (active)
Cl.Clc1ccc(C(OCCN2CCCCC2)c2ccccc2)cc1 (centres undefined)	0.656 ± 0.26	0.756 ± 0.051	0.721 ± 0.049	0.543 ± 0.023	1.25 ± 0.15	1.24 ± 0.14	0.652 (inactive)
Cc1cc(C(C#N)c2ccc(Cl)cc2)c(Cl)cc1NC(=O)c1cc(I)cc(I)c1O (centres undefined)	0.812 ± 0.14	0.999 ± 0.15	0.834 ± 0.055	0.731 ± 0.058	1.3 ± 0.11	1.02 ± 0.085	0.389 (inactive)
CCOC(=O)c1ccccc1-c1ccc(C=C2C(=O)NC(=O)N(c3ccc(C)cc3)C2=O)o1	0.912 ± 0.071	0.931 ± 0.058	0.971 ± 0.087	0.999 ± 0.061	1.4 ± 0.081	1.7 ± 0.14	0.951 (active)
O=C(CCCN1CCC(n2c(=O)[nH]c3ccccc32)CC1)c1ccc(F)cc1 [Prestw-484]	0.641 ± 0.18	1.11 ± 0.096	1.02 ± 0.097	0.851 ± 0.035	1.1 ± 0.12	1.33 ± 0.14	1 (active)
CCOc1cc(C=C2N=C(c3cccc(C)c3)OC2=O)ccc1OC(=O)Cc1ccccc1	0.858 ± 0.069	0.959 ± 0.081	0.914 ± 0.057	0.8 ± 0.024	1.19 ± 0.1	0.964 ± 0.12	1.01 (active)
CC(C)c1c(CN(C)C(C)Cc2ccccc2)n(C)n(-c2ccccc2)c1=O (centres undefined) [Prestw-703]	1.35 ± 0.082	1 ± 0.17	1.05 ± 0.067	0.792 ± 0.03	1.02 ± 0.073	0.995 ± 0.14	0.998 (active)
O=C(O)COc1cc(Cl)c(Cl)cc1Cl	0.993 ± 0.076	0.836 ± 0.11	0.995 ± 0.093	1.02 ± 0.039	1.37 ± 0.18	1.46 ± 0.26	1.04 (active)
COc1ccc(CNCCc2c[nH]c3ccccc23)cc1C	0.373 ± 0.058	0.574 ± 0.054	1.22 ± 0.06	0.782 ± 0.08	1.04 ± 0.052	2.55 ± 0.19	0.154 (inactive)
COc1cc2c(c(OC)c1OC)-c1ccc(O)c(=O)cc1C(NC(C)=O)CC2 (centres undefined)	2.16 ± 0.12	1.27 ± 0.084	1.52 ± 0.16	0.705 ± 0.024	1.26 ± 0.082	1.08 ± 0.19	0.754 (active)
COc1cc2c(c(OC)c1OC)-c1ccc(OC)c(=O)cc1C(NC(C)=O)CC2 (centres undefined)	2.37 ± 0.14	1.47 ± 0.092	2.59 ± 0.15	0.0948 ± 0.0032	1.87 ± 0.21	2.02 ± 0.27	0.673 (inactive)
